# Measured values: PubChem BioAssay
# “And” between values parts separate entries of the source, which are not always exact repeats. Equal values may be shown once. Records with an inconclusive call do not appear. The source made the active and inactive calls. Unless noted, no stated cut-off is given here; in the data, active means inhibition above about 80%; inactive means the rest.
# How the values were obtained:
# [1] = viability loss in pontine glioma line – cell-based, SU-DIPG-XXV, MIPE5.0, CellTiter-Glo, qHTS, dose response (AID 1347065; cut-off not given, nearly all actives have AC50 up to about 26 µM;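 further: cells exposed to compound for 48 hours before ATP readout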); settings: CellTiter-Glo ATP luminescence
# [2] = SU-DIPG-XXV glioma cell viability, MIPE5.0 library, qHTS (AID 1347068; cut-off not given, nearly all actives have IC50 up to about 30 µM;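 on IC50: cells exposed to compound for 48 hours before viability readout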)
# [3] = JHH-DIPG-1 glioma cell viability, MIPE5.0 library, CellTiter-Glo luminescence, qHTS (AID 1347067; cut-off not given, nearly all actives have AC50 up to about 26 µM;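 further: cells exposed to compound for 48 hours before readout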); settings: JHH-DIPG-1 glioma viability, CellTiter-Glo ATP luminescence
# [4] = LFS_MB_P medulloblastoma growth inhibition, cell-based, chromothripsis tumors, cisplatin or BGB combos (AID 1671449); settings: LFS_MB_P medulloblastoma cells;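 further: cells exposed for 96 hours; 0% = vehicle DMSO and 100% = killing by high DMSO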
# [5] = HDN33 neuroblastoma growth inhibition, cell-based, chromothripsis tumors, cisplatin or BGB combos (AID 1671450); settings: HDN33 neuroblastoma cells, stronger effect = higher value;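 further: cells exposed to compound for four days; 0% = vehicle DMSO and 100% = cell killing by high DMSO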
# [6] = ICB984 medulloblastoma cell growth inhibition, synergistic combos for chromothripsis tumors, cisplatin or BGB combos (AID 1671451; call rule not given here;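 further: cells exposed for 96 hours before readout; 0% = vehicle DMSO and 100% = killing by high DMSO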); settings: ICB984 medulloblastoma cells, drug combinations, stronger effect = higher value
# [7] = LFS_MB_1R medulloblastoma cell growth inhibition, synergistic combos for chromothripsis tumors, cisplatin or BGB combos (AID 1671452); settings: LFS_MB_1R medulloblastoma cells, stronger effect = higher value;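 further: cells exposed for 96 hours before readout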
# [8] = HTB85 osteosarcoma cell growth inhibition, synergistic combos for chromothripsis tumors, BGB or cisplatin IC20 combos (AID 1671453); settings: HTB85 osteosarcoma cells, drug combinations, stronger effect = higher value;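 further: cells exposed for 96 hours before readout; 0% = vehicle DMSO and 100% = high DMSO killing control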
# [9] = CRL2098 osteosarcoma cell growth inhibition, synergistic combos for chromothripsis tumors, BGB or cisplatin IC20 combos (AID 1671454); settings: CRL2098 osteosarcoma cells, drug combinations, stronger effect = higher value;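 further: cells exposed for 96 h before readout; 0% = vehicle DMSO and 100% = killing by high DMSO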
# [10] = HD-MB03 medulloblastoma cell growth inhibition, synergistic combos for chromothripsis tumors, BGB or cisplatin IC20 combos (AID 1671455; in the data active means inhibition above about 83%;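 further: 0% = vehicle DMSO and 100% = high DMSO as cytotoxic control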); settings: HD-MB03 medulloblastoma cells, stronger effect = higher value
# [11] = UWB1.289 ovarian carcinoma cell growth inhibition, synergistic combos for chromothripsis tumors, BGB or cisplatin combos (AID 1671456); settings: UWB1.289 ovarian carcinoma cells, stronger effect = higher value;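 further: cells exposed to compound for four days; 0% = vehicle DMSO and 100% = killing by high DMSO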
# [12] = LFS_MB_2R medulloblastoma cell growth inhibition, synergistic combos for chromothripsis tumors, cisplatin combos (AID 1671457); settings: LFS_MB_2R medulloblastoma cells, stronger effect = higher value;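 further: cells exposed to compound for four days before readout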
# [13] = MDA-MB-436 breast carcinoma cell growth inhibition, synergistic combos for chromothripsis tumors, BGB or cisplatin combos (AID 1671458; call rule not given here;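 further: cells exposed for 96 hours; 0% = vehicle DMSO and 100% = killing by high DMSO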); settings: MDA-MB-436 breast carcinoma growth inhibition, drug combinations, stronger effect = higher value
# [14] = UWB1.289_BRCA1 ovarian cancer growth, cell-based, BGB or cisplatin combinations (AID 1671459); settings: UWB1.289 BRCA1 ovarian carcinoma, drug combinations, stronger effect = higher value
# [15] = human astrocyte viability loss, single and combined drugs, cytotoxicity control for chromothriptic childhood tumor combination screen, cell-based, BGB or cisplatin IC20 combos (AID 1671460); settings: Human astrocytes, drug combinations, stronger effect = higher value;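 further: cells exposed to compounds for 96 hours before viability readout; 0% = vehicle and 100% = killing control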
# [16] = growth inhibition of BT084 medulloblastoma cells, cell-based, ICGC_MB145, cisplatin and BGB IC40 combos (AID 1671461); settings: drug combinations, stronger effect = higher value;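 further: cells exposed to drugs for 96 hours; 0% = vehicle DMSO and 100% = high DMSO full killing control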
# [17] = growth inhibition of RCMB18 medulloblastoma cells, cell-based, cisplatin and BGB IC40 combos (AID 1671462); settings: stronger effect = higher value;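 further: cells exposed to compound for four days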
# [18] = growth inhibition of CRL1545 osteosarcoma cells, cell-based, cisplatin and BGB IC20 combos (AID 1671464); settings: stronger effect = higher value;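 further: cells exposed to compound for 96 hours before readout; 0% = vehicle DMSO and 100% = high DMSO killing control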
# [19] = measured here: combination with BGB IC40, at 0.05 µM
# [20] = measured here: with BGB IC20 combination, at 0.5 µM
# [21] = measured here: with cisplatin IC20 combination, at 0.5 µM
# [22] = measured here: combination with cisplatin, at 0.5 µM
# [23] = measured here: combination with cisplatin, at 5 µM
structure (smiles),measurement,setting,value
C[C@@H]1CC2C3C[C@H](F)C4=CC(=O)C=C[C@]4(C)[C@@]3(F)[C@@H](O)C[C@]2(C)[C@@]1(OC(=O)c1ccco1)C(=O)SCF (some centres undefined),AC50,[1],20.9 µM (active)
same,outcome,[2],inactive
CNC(=O)Cn1cc(-c2ccc3c(c2)C(F)CC32NC(=O)N(CC(=O)N(Cc3ccc(F)cc3)C(C)C(F)(F)F)C2=O)cn1 (centres undefined),outcome,[1],inactive
same,outcome,[3],inactive
same,outcome,[2],inactive
CCNCc1nc2c(N)nc3ccccc3c2n1CC(C)(C)O,outcome,[1],inactive
same,outcome,[3],inactive
same,outcome,[2],inactive
Nc1ccc(F)cc1NC(=O)c1ccc(CNC(=O)/C=C/c2cccnc2)cc1,AC50,[1],5.9 µM (active)
same,AC50,[3],9.34 µM (active)
same,IC50,[2],16.6 µM (active)
same,inhibition,"[4]; at 0.5 µM, stronger effect = higher value",-9.27% (inactive) and 17.5% (inactive)
same,inhibition,"[4]; measured here: combination with BGB IC20, at 0.005 µM",-31.2% and 6.89%
same,inhibition,"[4]; measured here: combination with BGB IC40, at 0.005 µM",-55.6% and -31.5%
same,inhibition,[4]; [19],-32.7% and -5.83%
same,inhibition,"[4]; measured here: combination with cisplatin, at 0.5 µM, stronger effect = higher value",16% and 62.9%
same,inhibition,"[4]; measured here: combination with cisplatin, at 5 µM, stronger effect = higher value",108% and 116%
same,inhibition,"[5]; BGB combo, at 5 µM",80.7%
same,inhibition,[5]; at 0.5 µM,12.4% (inactive) and 12.7% (inactive)
same,inhibition,"[5]; cisplatin combo, at 5 µM",80.6% and 84.9%
same,inhibition,[5]; [20],1.48% and 7.37%
same,inhibition,[5]; [21],26.1% and 17.9%
same,inhibition,"[5]; single agent, at 5 µM",78.9% and 79.8%
same,inhibition,"[6]; BGB IC20 combo, at 0.005 µM",6.31% and 11.4%
same,inhibition,"[6]; BGB IC40 combo, at 0.005 µM",6.94% and 2.58%
same,inhibition,"[6]; BGB IC40 combo, at 0.05 µM",84.2% and 81%
same,inhibition,[6]; at 0.5 µM,-12.1% (inactive) and -33.8% (inactive)
same,inhibition,"[6]; cisplatin combo, at 0.05 µM",83.9% and 80.3%
same,inhibition,"[6]; cisplatin combo, at 0.5 µM",-1.65% and -31.4%
same,inhibition,"[6]; cisplatin combo, at 5 µM",-26.1% and -13.8%
same,inhibition,"[6]; measured here: 5 uM single agent, at 5 µM",-14% and -9.96%
same,inhibition,[7]; at 0.5 µM,30% (inactive) and 36% (inactive)
same,inhibition,[7]; [19],-28.7% and -30.1%
same,inhibition,[7]; [22],65% and 50%
same,inhibition,[7]; [23],97% and 96%
same,inhibition,[8]; at 0.5 µM,21% (inactive) and 24% (inactive)
same,inhibition,"[8]; measured here: with BGB IC20, at 0.5 µM",43.2% and 13.5%
same,inhibition,"[8]; measured here: with BGB IC20, at 5 µM",97.2% and 95.3%
same,inhibition,"[8]; measured here: with cisplatin IC20, at 0.5 µM",15.4% and 37.9%
same,inhibition,"[8]; measured here: with cisplatin IC20, at 5 µM",97.9% and 96.5%
same,inhibition,"[8]; single agent, at 5 µM",91.8% and 89.6%
same,inhibition,[9]; at 0.5 µM,-40.8% (inactive) and -34.5% (inactive)
same,inhibition,"[9]; measured here: combination with BGB at IC20, at 0.5 µM",-53.4% and -17.4%
same,inhibition,"[9]; measured here: combination with cisplatin at IC20, at 0.5 µM",-22.2% and -51.8%
same,inhibition,[10]; at 0.5 µM,19.9% (inactive) and 36% (inactive)
same,inhibition,"[10]; measured here: combo with BGB at IC20, at 0.5 µM",24.3% and 36.2%
same,inhibition,"[10]; measured here: combo with cisplatin at IC20, at 0.5 µM",28.3% and 50.6%
same,inhibition,[11]; at 0.5 µM,6.29% (inactive) and 20.9% (inactive)
same,inhibition,"[11]; measured here: inhibition with BGB combination, at 0.05 µM",-10.5% and -21.7%
same,inhibition,"[11]; measured here: inhibition with cisplatin combination, at 0.05 µM",-34.6% and -15.2%
same,inhibition,[12]; at 0.5 µM,19.4% (inactive) and 17.9% (inactive)
same,inhibition,[12]; [22],42.4% and 41%
same,inhibition,[12]; [23],91.1% and 92.2%
same,inhibition,[13]; at 0.5 µM,-0.59% (inactive) and 2.18% (inactive)
same,inhibition,"[13]; measured here: BGB combination, at 0.5 µM",-5.08% and -6.18%
same,inhibition,"[13]; measured here: BGB combination, at 5 µM",27.2% and 23.4%
same,inhibition,"[13]; measured here: cisplatin combination, at 0.5 µM",-7.52% and 1.65%
same,inhibition,"[13]; measured here: cisplatin combination, at 5 µM",37.2% and 38.6%
same,inhibition,"[14]; BGB combination, concentration series, at 5 µM",85.3% and 82.2%
same,inhibition,[14]; at 0.5 µM,1.02% (inactive) and 1.89% (inactive)
same,inhibition,"[14]; cisplatin combination, concentration series, at 5 µM",98.1% and 92.9%
same,inhibition,[15]; at 0.5 µM,-0.32% (inactive) and -2.77% (inactive)
same,inhibition,"[15]; measured here: combo with BGB IC20, at 0.5 µM",-0.373% and -1.39%
same,inhibition,"[15]; measured here: combo with cisplatin IC20, at 0.5 µM",-8.73% and -1.18%
same,inhibition,[16]; at 0.5 µM,39.6% (inactive) and 45% (inactive)
same,inhibition,"[16]; cisplatin combination, at 0.5 µM",58.4% and 61.5%
same,inhibition,"[16]; cisplatin combination, at 5 µM",87.7% and 92.4%
same,inhibition,"[16]; measured here: BGB IC40 combination 0.05 uM, at 0.05 µM",-24% and -23.6%
same,inhibition,"[16]; single agent, at 5 µM",65.3% and 57.1%
same,inhibition,[17]; at 0.5 µM,43.9% (inactive) and 41.5% (inactive)
same,inhibition,"[17]; cisplatin combo, at 5 µM",93.2% and 98.3%
same,inhibition,"[17]; measured here: BGB IC40 combination, at 0.05 µM",-7.17% and -21.6%
same,inhibition,[17]; [22],52.2% and 77.9%
same,inhibition,"[17]; single agent, at 5 µM",82.6% and 79%
same,inhibition,[18]; at 0.5 µM,45.6% (inactive) and 32.9% (inactive)
same,inhibition,[18]; [20],25.5% and 27%
same,inhibition,[18]; [21],54.9% and 35.9%
same,inhibition,"[18]; single agent, at 0.05 µM",-31.6% and 15.5%
same,inhibition,"[18]; single agent, at 5 µM",32.4% and 21.9%
